Shown are actives, neighbours in structure and some others; about 4.6% of the full set was active somewhere.
HSF-1 act: increases HSF-1 driven luciferase reporter signal; hit rate 1.7% among 300,000; activation, % at 9 µM; NIH3T3-HGL HSF-1 luciferase reporter, MG132, 8 h; 100% = twice DMSO control signal;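 active means mean replicate activation of at least 50% with a set share of replicates each reaching 50%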;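 further: 0% = median of the neutral control wells and 100% = twice that signal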
AHR act: human AHR activation; P35869; AHR-responsive luciferase reporter cells, luminescence; activation, % at 5 µM; hit rate 2.5% among 320,000; AID 2796; in the data active means activation above about 47%;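 further: 0% = vehicle wells and 100% = reference agonist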
Target sequence (P35869 whole entry, looked up): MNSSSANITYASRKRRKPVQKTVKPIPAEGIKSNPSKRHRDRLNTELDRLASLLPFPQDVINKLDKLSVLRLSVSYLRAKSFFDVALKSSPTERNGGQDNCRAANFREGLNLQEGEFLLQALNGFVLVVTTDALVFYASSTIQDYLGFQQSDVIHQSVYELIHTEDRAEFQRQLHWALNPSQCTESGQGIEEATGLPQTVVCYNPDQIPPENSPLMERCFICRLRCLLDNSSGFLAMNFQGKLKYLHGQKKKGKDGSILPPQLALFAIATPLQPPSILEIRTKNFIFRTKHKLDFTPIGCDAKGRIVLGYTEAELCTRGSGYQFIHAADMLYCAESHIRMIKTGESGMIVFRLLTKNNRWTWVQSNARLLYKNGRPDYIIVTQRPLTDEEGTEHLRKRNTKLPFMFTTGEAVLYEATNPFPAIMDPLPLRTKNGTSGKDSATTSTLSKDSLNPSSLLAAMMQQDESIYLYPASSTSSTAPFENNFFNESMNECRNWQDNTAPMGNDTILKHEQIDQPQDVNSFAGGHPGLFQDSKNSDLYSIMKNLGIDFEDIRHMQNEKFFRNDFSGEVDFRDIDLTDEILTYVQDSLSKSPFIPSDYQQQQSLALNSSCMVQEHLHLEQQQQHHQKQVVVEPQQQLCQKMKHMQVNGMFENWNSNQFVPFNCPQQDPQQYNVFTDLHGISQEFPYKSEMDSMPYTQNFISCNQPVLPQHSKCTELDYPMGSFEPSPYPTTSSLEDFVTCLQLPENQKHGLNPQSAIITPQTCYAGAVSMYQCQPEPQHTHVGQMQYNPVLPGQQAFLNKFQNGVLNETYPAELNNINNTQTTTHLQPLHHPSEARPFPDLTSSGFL
HSF1 inh: HSF1 inhibition; NIH3T3-HGL HSE-luciferase, MG132-induced, luminescence 8 h; stronger effect = lower value; activity change, negative = inhibition, % at 7.5 µM (by protocol); hit rate 0.77% among 300,000; AID 2098;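 active means more than half of replicate wells show activity change below -50%, luminescence cut by over half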;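 further: luciferase reports HSF-1 transcriptional activity via heat shock element; 0% = median of DMSO wells and -100% = zero luminescence signal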
GAA850 FXN act: activators of GAA850 frataxin (FXN) promoter; HEK293 lucGAA850 FXN promoter luciferase reporter, 24 h; percent of 10 µM SAHA response; activation, % at 6 µM; hit rate 0.56% among 360,000; AID 540364;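 active means activation above the average of all compounds screened plus 3 SD, cutoff fixed separately per campaign, cut at about 7.5% in these data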;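 further: 0% = DMSO wells and 100% = 10 µM SAHA wells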
GAA30 FXN cntr: activates GAA30 frataxin promoter, counter-screen for GAA850 activators. hit rate 66% among 1,900. activation, % at 6 µM. shares compounds with GAA850 FXN act. HEK293 lucGAA30 FXN promoter luciferase, 24 h; DMSO = 0%, 5 µM ipriflavone = 100%. AID 588350;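 active means mean activation above the mean of solvent-only control wells plus 3 SD, cut at about 22% in these data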;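 further: counterscreen of GAA850 promoter hits where activity marks nonselective or luminescence artifacts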
FXN GAA850 conf: GAA850 FXN promoter activation confirmation; HEK293 lucGAA850 FXN promoter luciferase reporter, 24 h; 100% = activation by SAHA; hit rate 86% among 1,900; shares compounds with GAA850 FXN act; AID 588351; activation, % at 6 µM;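 active means mean activation above a set limit taken from the primary screen, cut at about 8% in these data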;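 further: 0% = DMSO wells and 100% = 10 µM SAHA wells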
Active calls of the source: *; . = no result given; ! = repeats disagree.

SMILES	HSF-1 act	AHR act	HSF1 inh	GAA850 FXN act	GAA30 FXN cntr	FXN GAA850 conf
Cc1ccc(-n2ncc3c(N4CCCC4)ncnc32)c(C)c1	29	7	17	7.6*	72*	24*
O=S(=O)(Nc1ccc2c(c1)OCO2)c1cccc(Br)c1	.	0	.	1	.	.
NC(=O)CC(NC(=O)c1ccccc1)c1ccc(NCC2CC2)c([N+](=O)[O-])c1 (stereo unspecified)	-8	-2	-3	1	.	.
Cc1ccc(CNC(=O)C23CN(Cc4ccccc4)CC2C(c2cccc([N+](=O)[O-])c2)=NO3)cc1 (stereo unspecified)	19	2	5	-1	.	.
O=C(CS(=O)CC(=O)Nc1ccccc1-c1ccccc1)Nc1ccc(F)cc1 (stereo unspecified)	-17	0	-5	0	.	.
CSC(=S)NN=C(C)c1cccc(C)n1	.	.	.	16*	-115	-34
CCCn1c(NC(=O)c2ccc(Br)cc2)nc2ccccc21	-13	13	-6	4	.	.
Cc1nc2ccccc2n1Cc1ccc(Cl)cc1	-16	-6	3	-3	.	.
COC(=O)C(CC(C)C)NC(=O)c1ccc([N+](=O)[O-])cc1 (stereo unspecified)	-10	-2	1	-2	.	.
O=C(CCS(=O)(=O)c1cccs1)N1CCCC1	11	10	2	4	.	.
CC(=O)N(C1CC(C)C(C#N)(C#N)C1(C#N)C#N)N(C)C (stereo unspecified)	15	0	-3	9.9*	-99	-31
O=C(Nc1cc2c3c(c1)CC(=O)N3CCC2)c1ccc(Br)cc1	16	44	9	3	.	.
COc1ccccc1CNC(=O)C1CCN(S(=O)(=O)N2CC(C)CC(C)C2)CC1 (stereo unspecified)	-4	0	-6	0	.	.
CCOCCCNC(=O)C1CC(=O)N(CCc2ccccc2)C1 (stereo unspecified)	-4	0	-2	-1	.	.
O=C(/C=C/c1ccc([N+](=O)[O-])cc1)c1cccs1	19	0	19	0	.	.
NS(=O)(=O)c1ccc(-c2ccc(/C=C3\C(=O)Nc4cc(Cl)ccc43)o2)cc1	-8	.	1	1	.	.
Cc1ccc(NC(=O)CSc2nnc(NC(=O)c3ccc(S(=O)(=O)N4CCOCC4)cc3)s2)cc1	9	0	0	-2	.	.
CC(C)CN1C(=O)c2ccc(NC(=O)Cc3ccccc3)cc2C1=O	-3	-2	-3	1	.	.
Oc1ccc(/C=N/n2c(C3CCCCC3)n[nH]c2=S)c(O)c1	-12	-2	8	3	.	.
CC(C)CCOP(=O)(c1ccc(N(C)C)cc1)C(O)c1ccccc1 (stereo unspecified)	6	0	5	8.2*	7	5
O=C(CSc1nnc(-c2ccncc2)n1-c1ccccc1Cl)Nc1ccc(C(=O)O)cc1	-4	-1	2	2	.	.
CCOC(=O)C(CC)n1cnc2c(nnn2-c2ccc(F)cc2)c1=O (stereo unspecified)	-8	2	-4	19*	2	4
CC1CN(c2ccc(Oc3ccccc3)cc2)c2nc3c(c(=O)n(CC(N)=O)c(=O)n3C)n2C1 (stereo unspecified)	10	-2	-1	18*	2	2
CC(=O)Nc1ccc(N(CC(O)Cn2c3ccccc3c3ccccc32)S(=O)(=O)c2ccc(C)cc2)cc1 (stereo unspecified)	26	43	20	16*	2	12*
Oc1ccc(-c2csc(Nc3ccccn3)n2)cc1O	18	31	3	13*	96*	56*
SMILES	HSF-1 act	AHR act	HSF1 inh	GAA850 FXN act	GAA30 FXN cntr	FXN GAA850 conf
CCOC(=O)CSc1c(-c2cccs2)[nH]c2ccccc12	15	23	-5	1	.	.
CC[C@@]12C(=O)N(c3cccc(F)c3)C(=O)N1[C@H](c1ccc(Cl)cc1)[C@@H]1C(=O)N(C3CCCCC3)C(=O)[C@@H]12	10	-1	-2	9.0*	23*	15*
O=C1[C@H]2[C@@H](c3ccc(F)cc3)N3C(=O)N(c4cccc(F)c4)C(=O)[C@@]3(Cc3ccc(Cl)cc3)[C@H]2C(=O)N1C1CCCCC1	-20	6	-7	12*	20	11*
NC(=O)c1cc(-c2ccccc2)nc(Oc2ccccc2)n1	1	17	4	4	.	.
CCCCN1C(=O)C(O)(c2ccccc2)c2cc(Br)ccc21 (stereo unspecified)	13	0	0	8.1*	20	14*
Cc1nn2c(nc(N3CCCCC3)c3ccccc32)c1C=O	-28	0	-20	9.5*	-3	12*
COc1ccc2cc(-c3csc(-c4cccnc4)n3)ccc2c1	-8	2	-2	8.1*	92*	37*
C/C=C/CSc1nc2c(c(=O)[nH]c(=O)n2C)n1Cc1ccc(C)cc1	8	-1	4	29*	13	17*
CC(NC(=O)NC1CCCCC1)c1ccc2c(c1)OCO2 (stereo unspecified)	13	0	-2	1	.	.
CCOC(=O)c1c(CSc2ccccc2)oc2cc(Br)c(O)c(CN(C)C)c12	16	4	1	8.2*	21	9.7*
CN=c1scc(-c2ccco2)n1/N=C/c1ccc(O)c(O)c1	-83	.	-83*	16*	44*	23*
COc1ccccc1NC(=O)NC1CCCCCCC1	.	.	.	2	.	.
Cc1cccc(-c2nc(CN3CCCC(C(=O)NC4CCCC4)C3)c(C)o2)c1 (stereo unspecified)	15	3	7	8.0*	10	6
O=C(CSc1nnc2ccc(-c3ccccn3)nn12)NCC1CCCO1 (stereo unspecified)	-13	0	2	1	.	.
COCCn1c(C)cc(C(=O)COC(=O)c2ccc3ncsc3c2)c1C	31	-6	24	7.8*	93*	32*
CCn1c(SCc2nc3ccccc3s2)nc2cc(S(=O)(=O)N3CCOCC3)ccc21	69*	9	41	12*	81*	33*
CCc1nnc2n1N=C(c1ccc(Cl)cc1)CS2	15	1	-3	1	.	.
c1ccc(-n2cnnc2SCc2nc3ccccc3s2)cc1	15	30	15	7.8*	94*	26*
COc1ccc(OC)c(NC(=O)C2CCCN(S(=O)(=O)c3c(C)nn(C)c3C)C2)c1 (stereo unspecified)	-78	0	-72*	14*	22	9.3*
COc1ccccc1NC(=O)c1ccc(NS(=O)(=O)c2cccc3cccnc23)cc1	3	15	10	8.6*	16	9.8*
CC(NC(=O)C1CCN(CCOc2ccc(Cl)cc2)CC1)c1cccc2ccccc12 (stereo unspecified)	.	.	.	-1	.	.
Cc1ccc(NC(=O)C2CCCN(c3ncccn3)C2)cc1C (stereo unspecified)	36	8	16	2	.	.
O=C(CN1CCN(Cc2ccccc2F)C1=O)NCc1cccnc1	-4	2	-1	13*	16	5
O=C(Cc1ccccc1[N+](=O)[O-])Nc1ccccc1C(=O)N1CCCC1	-8	14	-3	0	.	.
COC(=O)c1cc(S(=O)(=O)NCc2ccccc2)cn1C	9	0	7	0	.	.
CCCC(=O)N1c2ccccc2C(=C2SC(C(=O)OC)=C(C(=O)OC)S2)C(=S)C1(C)C	17	1	4	1	.	.
COc1cc2c(c(OCC(=O)NC(C)C)c1)C(=O)O[C@@H](C)CCCC(=O)CCCCC2	7	1	2	12*	23*	9.8*
COC(=O)c1ccncc1N	3	-1	-1	2	.	.
